High-throughput results: PubChem BioAssay, Johns Hopkins Ion Channel Center
TMEM16A act = mouse TMEM16A channel activation, primary screen. HEK293 TMEM16A/YFP-H148Q/I152L, iodide quench fluorescence; stronger effect = lower value. B-score at 10 µM. Q8BHY3. 340,000 tested, 0.3% active;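 active means fluorescence-ratio B-score plate-corrected deviation score at least 3 library SD below zero, with starting fluorescence score within 5 deviations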;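 further: channel opened by trigger with iodide after compound preincubation; score built on the fluorescence ratio of max minus min over baseline; more negative score means more quench and so TMEM16A activation or potentiation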
CHT PAM = human CHT allosteric activation; CHT-expressing cells, membrane potential dye, choline EC20; stronger effect = higher value; LV-AA mutant CHT in HEK293 cells; AID 488977; B-score at 10 µM; Q9GZV3; 310,000 tested, 0.49% active;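 active means initial fluorescence not abnormally high and integrated response B-score, plate-corrected, over 3 SD above library mean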
ANO1 block = mouse TMEM16A channel inhibition, primary screen. Q8BHY3. HEK293 TMEM16A/YFP iodide influx fluorescence, ionomycin. normalized B-score (activity score, 25-100; higher = stronger inhibition) at 10 µM. 310,000 tested, 1.2% active. AID 588511;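 active means ratio plate-corrected score three or more library SD toward inhibition, starting fluorescence score within five deviations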;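 further: score derived from kinetic fluorescence span divided by baseline fluorescence per well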
CHT block = inhibitors of human choline transporter CHT | Q9GZV3 | CHT-expressing cells, membrane potential dye, choline response; stronger effect = lower value | B-score at 10 µM | 310,000 tested, 0.86% active;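 active means B-score over 3 SD under the library average, and starting fluorescence ratio not unusually high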;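 further: choline stimulus applied at its EC90 after an EC20 pre-addition; B-score computed on integrated fluorescence ratio after choline addition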
TMEM16A reconf = TMEM16A (mouse) chloride channel inhibition, re-confirmation; shares compounds with ANO1 block; HEK293 TMEM16A/YFP-H148Q, iodide quench fluorescence; ionomycin added to raise cell calcium; inhibition, % at 10 µM; 2,300 tested, 39% active;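 active means mean duplicate percent inhibition, scaled so buffer wells are 0 and the reference blocker 100, over three buffer SD above buffer mean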
TMEM16A Ca cntr = alters calcium mobilization in TMEM16A HEK293 cells, counter-screen. AID 652231. calcium response (% of ionomycin), % at 10 µM. TMEM16A/YFP HEK293, Fluo4 calcium mobilization. shares compounds with ANO1 block. 2,300 tested, 2% active;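 active means duplicate-averaged calcium signal over 20% of the ionomycin maximum, relative to buffer baseline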;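 further: each well's signal is peak minus trough fluorescence divided by its pre-addition baseline; 0% = buffer wells and 100% = ionomycin wells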
Parental YFP cnt = parental YFP-HEK293 iodide quench counter-screen activity; YFP ratio F(max-min)/F0 at 10 µM; ionomycin; 2,300 tested, under 10 active; shares compounds with ANO1 block;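 active means yellow fluorescent protein signal ratio exceeding the buffer control mean by over 5 SD of those controls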;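 further: ratio is mean of duplicate wells from kinetic YFP trace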
ClC-1 inh = selectivity of TMEM16A inhibitors: inhibition of rat ClC-1 chloride channel | CHO ClC-1-YFP, iodide influx fluorescence quench; iodide control reads 0, buffer control 100 | ratio percent, % at 10 µM | 2,300 tested, under 10 active | AID 652236 | shares compounds with ANO1 block;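 active means duplicate-mean ratio percent above the mean of iodide-only control wells, which defines zero, plus 5 of their SD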;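 further: higher percent means stronger block of ClC-1 iodide influx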
* = called active by the depositor; i = inactive; . = no result given. Compounds with a hit are over-represented: about 2.4% of the library has one in this group of screens.

SMILES	TMEM16A act	CHT PAM	ANO1 block	CHT block	TMEM16A reconf	TMEM16A Ca cntr	Parental YFP cnt	ClC-1 inh
N#CC1=C(Nc2ccccc2)SC=C(c2ccccc2)N=C1N1CCOCC1	i	.	.	.	.	.	.	.
Cc1cccc(C)c1OCC(=O)N1CCc2ccccc2C1	i	i	i	i	.	.	.	.
COc1cccc(OC)c1-c1nn2c(-c3ccccc3Cl)nnc2s1	i	i	i	i	i	i	-1	-10
Cc1nc2ccccc2n1CC(O)COc1ccccc1Cl (stereo unspecified)	i	i	25*	i	i	i	-0.99	-13
C/C(=N\NC(=S)NCCc1ccccc1)c1ccc(Cl)cc1Cl	i	i	i	i	.	.	.	.
Cc1cc(C(=O)N/N=C/c2c(C)nn(-c3ccccc3)c2C)n[nH]1	i	i	i	i	.	.	.	.
Fc1ccc(CNC(=S)Nc2ccc(OC(F)F)cc2)cc1	i	i	i	i	.	.	.	.
CC1N(C(=O)N2CCOCC2)CCN1S(=O)(=O)c1cccc(C(F)(F)F)c1 (stereo unspecified)	i	i	i	i	.	.	.	.
CCCn1c2ccccc2c2cnn(CC(=O)N(CC)CC)c(=O)c21	i	i	i	i	.	.	.	.
COc1ccc(S(=O)(=O)N(C)CC(=O)NCc2ccc3c(c2)OCO3)cc1	i	i	i	i	.	.	.	.
Cc1cc(NC(=O)c2ccc(Cl)cc2)c(C)cc1O	i	i	i	i	.	.	.	.
Cc1cc(C)c(C)c(S(=O)(=O)NCc2ccncc2)c1C	i	i	25*	i	26%*	i	-1	-14
CN(C(=O)c1ccccc1OCc1ccc(Cl)cc1)c1ccccc1	i	i	i	i	.	.	.	.
CN1C(=O)C(C)(C)c2cc(S(=O)(=O)N3CCN(c4ccccc4)CC3)ccc21	i	i	100*	i	i	i	-1.1	-4
CCC1c2ccc(C)n2CCN1C(=O)Nc1ccccc1C(=O)OC (stereo unspecified)	i	i	i	i	i	i	-1.1	-14
CCCCN(CCCC)CCNC(=O)CNC(=O)c1cccs1	i	i	100*	i	i	i	-0.96	-8
Cc1cc(NNC(=O)c2cccc(C(F)(F)F)c2)nc2c1c(C)nn2C	i	i	25*	i	i	i	-1.1	-19
O=C(c1ccc(CNS(=O)(=O)c2ccccc2)cc1)N1CCN(Cc2ccccc2)CC1	i	i	25*	i	i	i	-0.96	-9
CC(=O)c1cccc(N=c2scc(-c3ccc(S(=O)(=O)N4CCOCC4)cc3)n2CCO)c1	i	i	25*	i	38%*	i	-1	-18
COC(=O)c1ccc(-n2c(C)cc(C(=O)CSc3ccc(NC(C)=O)cc3)c2C)cc1	i	i	25*	i	24%*	i	-1.1	-4
CN(C)c1ccccc1C(=O)N1CCCC(C(=O)c2ccc3ccccc3c2)C1 (stereo unspecified)	i	i	100*	i	i	i	-1.2	-8
CCc1ccccc1NC(=O)c1ccc(OCc2c(C)noc2C)cc1	i	.	.	.	.	.	.	.
Cn1c(NCc2ccco2)nc2c1c(=O)n(Cc1ccc(Cl)c(Cl)c1)c(=O)n2C	i	i	i	i	.	.	.	.
COc1ccc(-c2cn(Cc3ccc(C(=O)c4ccccc4)cc3)nn2)cc1	.	i	25*	i	27%*	i	-0.86	-16
O=C1C2C(C(=O)N1/N=C/c1cccc([N+](=O)[O-])c1)C1C=CC2C12CC2 (stereo unspecified)	i	i	i	i	.	.	.	.
SMILES	TMEM16A act	CHT PAM	ANO1 block	CHT block	TMEM16A reconf	TMEM16A Ca cntr	Parental YFP cnt	ClC-1 inh
CCn1c(=O)cc(OCC(=O)NCCC(C)C)c2ccccc21	i	i	i	i	.	.	.	.
O=C(CN1CCN(c2nc(-c3ccc(Cl)cc3)cs2)CC1)NCc1ccco1	.	i	25*	i	i	20%*	-0.95	4
CC(C)(C)c1csc(SCC(=O)Nc2ccc(Cl)cn2)n1	i	i	100*	i	i	i	-1.2	-5
COc1ccc(N(C)C(=O)c2cc3c(s2)-c2ccccc2OC3)c(OC)c1	i	i	i	i	.	.	.	.
CCCOc1ccc(-c2nnn(CC(=O)c3ccc4c(c3)OCCO4)n2)cc1	i	i	100*	i	17%*	i	-0.96	-22
CCCCSc1nnc(-c2ccccc2)c2ccccc12	i	i	100*	i	i	i	-1.1	-8
CCOC(=O)c1ccc(Nc2nc(-c3cccnc3)nc3ccccc23)cc1	i	i	25*	i	38%*	i	-1.2	-20
COc1ccc2[nH]cc(/C=N/NS(=O)(=O)c3ccc(C)cc3)c2c1	i	i	25*	i	28%*	i	-0.94	-16
CC(=O)Nc1cccc(NC(=O)CSc2ncc(-c3ccc(Cl)cc3)n2Cc2ccco2)c1	i	i	100*	i	32%*	i	-0.96	-16
CCc1c(C(=O)Nc2nnc(C3CC3)s2)csc1C	i	i	100*	i	i	i	-0.95	-5
COc1ccccc1CCC(=O)N(C)CC(=O)Nc1ccc(Cl)c(C(F)(F)F)c1	i	i	i	i	.	.	.	.
CCc1ccc(-c2cc3c(=O)n(CC(=O)NCCCN4CCN(CC)CC4)nc(C)n3n2)cc1	i	i	i	i	.	.	.	.
Cc1ccc(NC(=S)NCCSc2ccc(Cl)cc2)c(C)c1	i	i	i	i	.	.	.	.
CCOC(=O)c1cnn(-c2ccccc2)c1NC(=O)c1ccccc1	i	i	i	i	.	.	.	.
CCn1c(=O)c(C(=O)NNC(=O)c2ccccc2F)c(O)c2ccccc21	i	i	25*	i	22%*	48%*	-1.2	-6
COc1c(O)cccc1/C=N/NC(=O)Cn1ccnc1C	i	i	i	i	.	.	.	.
O=S1(=O)CC/C(=N\O)c2ccccc21	i	i	25*	i	i	i	-1.2	-4
O=S(=O)(NCc1ccncc1)c1ccc(Br)s1	i	i	100*	i	i	i	-1.1	-18
CC(=O)Nc1ccc(S(=O)(=O)N2CCSc3ccccc32)cc1	i	.	.	.	.	.	.	.
O=S(=O)(Nc1nnc(-c2ccccc2)s1)c1ccc(Cl)cc1	i	i	100*	i	38%*	i	-0.9	-18
